The values that follow come from PubChem BioAssay (EPA / NIEHS).

SMILES strings stand for the structures. Results filed as inconclusive are left out. The source made the active and inactive calls. How the source made its calls, unless noted: active means hit-call score of the fitted dose curve at least 0.9, where 1 is the maximum; inconclusive means response in the unintended direction; inactive means score below 0.9.

Read-out in one experiment: TIMP1, TIMP1 (gene 7076)
Nature of the experiment: LTEA_HepaRG_TIMP1: Life Technologies and Expression Analysis (LTEA) Assay for TIMP1 using HepaRG (AID 2283534; active means hit-call score of the fitted dose curve at least 0.9, where 1 is the maximum; inactive means score below 0.9). Particulars: mRNA level, 48 h; actives raise or lower the signal. The gist of the method: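 Bidirectional change in TIMP1 transcript versus 0.5% DMSO, measured by TaqMan qRT-PCR with three housekeeping genes for normalization. HepaRG human liver cells dosed 48 h in duplicate, top concentration 100 uM with half-log dilutions.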

Read-out in experiment [1]: Tumor necrosis factor receptor 1 (TNFRSF1A), TNFRSF1A (gene 7132)
As to the kind of experiment: LTEA_HepaRG_TNFRSF1A: Life Technologies and Expression Analysis (LTEA) Assay for Tumor necrosis factor receptor 1 (TNFRSF1A) using HepaRG (AID 2283535; active means hit-call score of the fitted dose curve at least 0.9, where 1 is the maximum; inactive means score below 0.9). Particulars: mRNA level, 48 h; actives raise or lower the signal. The procedure, abridged: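 mRNA measured by qRT-PCR (TaqMan, Fluidigm arrays) against ACTB/GAPDH/POLR2A housekeepers after 48 h chemical exposure of HepaRG cells. Top concentration 100 uM, half-log 8-point series, duplicates; vehicle 0.5% DMSO, both fit directions.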

Read-out in experiment [2]: Thyroid Hormone Responsive (THRSP), THRSP (gene 7069)
As to the kind of experiment: LTEA_HepaRG_THRSP: Life Technologies and Expression Analysis (LTEA) Assay for Thyroid Hormone Responsive (THRSP) using HepaRG (AID 2283536; active means hit-call score of the fitted dose curve at least 0.9, where 1 is the maximum; inactive means score below 0.9). The settings on record: mRNA level, 48 h; actives raise or lower the signal. The procedure, abridged:
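Differentiated human HepaRG cells were exposed in duplicate for 48 h in serum-free induction medium to eight concentrations (top 100 uM, half-log steps, 0.5% DMSO). Expression was quantified by TaqMan qRT-PCR, normalized to ACTB, GAPDH and POLR2A, with bidirectional fitting against DMSO.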

Read-out in experiment [3]: Cellular tumor antigen p53 (Homo sapiens) (UniProt P04637)
Nature of the experiment: LTEA_HepaRG_TP53: Life Technologies and Expression Analysis (LTEA) Assay for Tumor Protein P53 (TP53) using HepaRG (AID 2283537; active means hit-call score of the fitted dose curve at least 0.9, where 1 is the maximum; inactive means score below 0.9). Particulars: mRNA level, 48 h; actives raise or lower the signal. The procedure, abridged:
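Differentiated HepaRG cells in serum-free induction medium exposed 48 h in duplicate to 8 half-log concentrations, top 100 uM, 0.5% DMSO. TP53 mRNA by TaqMan qRT-PCR (Fluidigm), normalized to ACTB, GAPDH, POLR2A; fitted bidirectionally versus DMSO.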

Read-out in experiment [4]: UDP glucuronosyltransferase (UGT1A1), UGT1A1 (gene 54658)
Nature of the experiment: LTEA_HepaRG_UGT1A1: Life Technologies and Expression Analysis (LTEA) Assay for UDP glucuronosyltransferase (UGT1A1) using HepaRG (AID 2283538; active means hit-call score of the fitted dose curve at least 0.9, where 1 is the maximum; inactive means score below 0.9). The settings on record: mRNA level, 48 h; actives raise or lower the signal. The gist of the method:
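Differentiated human HepaRG cells in serum-free induction medium were exposed in duplicate for 48 h to eight half-log concentrations up to 100 uM in 0.5% DMSO. UGT1A1 mRNA was quantified by TaqMan qRT-PCR, normalized to ACTB, GAPDH and POLR2A, and fitted bidirectionally against DMSO.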

Read-out in experiment [5]: UDP glucuronosyltransferase (UGT1A6), UGT1A6 (gene 54578)
Nature of the experiment: LTEA_HepaRG_UGT1A6: Life Technologies and Expression Analysis (LTEA) Assay for UDP glucuronosyltransferase (UGT1A6) using HepaRG (AID 2283539; active means hit-call score of the fitted dose curve at least 0.9, where 1 is the maximum; inactive means score below 0.9). The settings on record: mRNA level, 48 h; actives raise or lower the signal. The gist of the method:
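Expression was quantified by TaqMan qRT-PCR on Fluidigm arrays with ACTB/GAPDH/POLR2A normalization and bidirectional fitting against 0.5% DMSO. HepaRG cells (~100,000/well) were treated in duplicate for 48 h at eight half-log concentrations up to 100 uM in serum-free induction medium.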

Read-out in experiment [6]: X-box binding protein 1 (XBP1), XBP1 (gene 7494)
As to the kind of experiment: LTEA_HepaRG_XBP1: Life Technologies and Expression Analysis (LTEA) Assay for X-box binding protein 1 (XBP1) using HepaRG (AID 2283540; active means hit-call score of the fitted dose curve at least 0.9, where 1 is the maximum; inactive means score below 0.9). The settings on record: mRNA level, 48 h; actives raise or lower the signal. The procedure, abridged: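 XBP1 transcript by qRT-PCR (housekeeping-normalized: ACTB, GAPDH, POLR2A) after 48 h chemical treatment of HepaRG cells, 8-point half-log series topping at 100 uM, vehicle 0.5% DMSO. Gain and loss of signal fitted relative to DMSO.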

Experiment [7] in a line: LTEA_HepaRG_LDH_cytotoxicity: Cytotoxicity Assessment in the Life Technologies and Expression Analysis (LTEA) Assay (AID 2283563).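 On AC50: LDH activity released into spent culture medium as a marker of cell death.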 The gist of the method:
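LDH release into culture medium read after 48 h chemical treatment of HepaRG cells. Duplicate wells, eight-point half-log series topping at 100 uM, 0.5% DMSO vehicle and baseline.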

Experiment [8] is described as follows: ATG_XTT_Cytotoxicity: Cytotoxicity Assessment in the Attagene TRANS-FACTORIAL HepG2 Assay (AID 2283584). The procedure, abridged:
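Viability endpoint from XTT after 24 h chemical exposure of reporter-transfected human HepG2 liver cells; signal loss fitted relative to DMSO negative control.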

Experiment [9] is described as follows: TOX21_p53_BLA_p2_viability: Viability Assessment in the Tox21 HCT-116 p53 Agonism Beta-lactamase Assay, Phase 2 (AID 2283591).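 Further: compound exposure lasted 16 h at 37 °C; actives lower the ATP signal meaning cytotoxicity.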 The gist of the method:
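HCT-116 p53-bla cells (4000/well) rested 5 h at 37C, then received compounds in DMSO (217-fold dilution) for 16 h at 37C, 5% CO2. After the CCF4 read, CellTiter-Glo was added; ATP luminescence was read after 30 min at room temperature.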

Experiment [10] addresses Cellular tumor antigen p53 (Homo sapiens) (UniProt P04637). As to the kind of experiment: TOX21_p53_BLA_p2_ratio: Tox21 HCT-116 p53 Agonism Beta-lactamase Assay, Ratio, Phase 2 (AID 2283592). The procedure, abridged:
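Gain-of-signal p53 agonism was scored from the beta-lactamase FRET ratio (460/530 nm, 405 nm excitation) in HCT116 cells treated 16 h at 37C, 5% CO2, with DMSO serving as negative control and baseline.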

The nature of experiment [11]: TOX21_p53_BLA_p3_viability: Viability Assessment in the Tox21 HCT-116 p53 Agonism Beta-lactamase Assay, Phase 3 (AID 2283593).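 Further: cells exposed to compound for 16 h before reading.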 The gist of the method:
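HCT-116 cells (4000/well) rested 5 h at 37C, then got DMSO compounds by pin tool (217-fold dilution) for 16 h at 37C, 5% CO2. After the bla read, CellTiter-Glo was added and luminescence read at 30 min, room temperature.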

In experiment [12] the target is Cellular tumor antigen p53 (Homo sapiens) (UniProt P04637). Nature of the experiment: TOX21_p53_BLA_p3_ratio: Tox21 HCT-116 p53 Agonism Beta-lactamase Assay, Ratio, Phase 3 (AID 2283596). The procedure, abridged:
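HCT116 p53-bla cells (4000/well) given compound in DMSO (217-fold dilution) after 5 h, incubated 16 h at 37C. CCF4-AM substrate 2 h at room temperature; 460/530 nm emission ratio, gain fitted against DMSO.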

A short description of experiment [13]: TOX21_p53_BLA_p4_viability: Viability Assessment in the Tox21 HCT-116 p53 Agonism Beta-lactamase Assay, Phase 4 (AID 2283597).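 Further: hits lower the luminescence signal meaning cytotoxicity.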 The procedure, abridged:
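Following a 16 h exposure at 37C, the treated HCT116 wells were first read for the FRET ratio. They were then lysed with CellTiter-Glo, and ATP luminescence was recorded after 30 min at room temperature.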

In experiment [14] the target is Cellular tumor antigen p53 (Homo sapiens) (UniProt P04637). Nature of the experiment: TOX21_p53_BLA_p5_ratio: Tox21 HCT-116 p53 Agonism Beta-lactamase Assay, Ratio, Phase 5 (AID 2283599). The procedure, abridged:
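HCT-116 cells carrying a p53-inducible beta-lactamase reporter were seeded at 4000 cells/well and dosed after 5 h with compound in DMSO (217-fold dilution). After 16 h at 37C, CCF4-AM substrate was added for 2 h, and the 460/530 nm emission ratio was scored as gain-of-signal versus DMSO.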

A short description of experiment [15]: TOX21_p53_BLA_p5_viability: Viability Assessment in the Tox21 HCT-116 p53 Agonism Beta-lactamase Assay, Phase 5 (AID 2283600). The procedure, abridged:
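After the 460/530 nm beta-lactamase measurement, the wells received an ATP-detection luciferase reagent; signal was read 30 min later at RT. Compound treatment lasted 16 h on cells pre-incubated 5 h post-seeding.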

Experiment [16] has as its target Cellular tumor antigen p53 (Homo sapiens) (UniProt P04637). Nature of the experiment: TOX21_p53_BLA_p4_ratio: Tox21 HCT-116 p53 Agonism Beta-lactamase Assay, Ratio, Phase 4 (AID 2283601). The gist of the method: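 HCT116 cells carrying an inducible beta-lactamase reporter were plated at 4000 cells/well, rested 5 h, then exposed to compounds in DMSO (217-fold dilution) for 16 h at 37C. CCF4-AM substrate was loaded 2 h at room temperature; 460/530 nm emission ratio scored gain-of-signal versus DMSO.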

Experiment [17] in a line: Tanguay_ZF_120hpf_MORT_legacy: (Legacy) Oregon State University Tanguay Lab 120 Hour Post-fertilization zebrafish Assay for Mortality (AID 2283633).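 On AC50: fitted as increase in binary mortality versus DMSO negative control.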 The gist of the method: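 Static waterborne exposure from 6 to 120 hpf at 28C of single dechorionated wild-type (5D) embryos per well, 0.64% DMSO final. Death recorded present/absent by brightfield at 24 and 120 hpf.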
A short description of experiment [18]: Tanguay_ZF_120hpf_YSE_legacy: (Legacy) Oregon State University Tanguay Lab 120 Hour Post-fertilization zebrafish Assay for Yolk Sac Edema (AID 2283634). The procedure, abridged: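 Presence or absence of yolk sac edema was recorded at 120 hpf in surviving larvae. These were wild-type Tropical 5D embryos, chorion removed at 4 hpf, held in static exposure at 28C from 6 hpf with 0.64% DMSO vehicle.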

Experiment [19] can be described thus: Tanguay_ZF_120hpf_AXIS_legacy: (Legacy) Oregon State University Tanguay Lab 120 Hour Post-fertilization zebrafish Assay for Body Axis Malformation (AID 2283635). The procedure, abridged: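 Binary scoring of axis defects at 120 hpf under brightfield, fitted positive versus DMSO. Tropical 5D embryos, chorion removed by pronase at 4 hpf, were singly exposed in sealed, dark plates at 28C from 6 hpf; DMSO 0.64% final.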

Sequence of Cellular tumor antigen p53 (Homo sapiens) (P04637 whole entry, looked up): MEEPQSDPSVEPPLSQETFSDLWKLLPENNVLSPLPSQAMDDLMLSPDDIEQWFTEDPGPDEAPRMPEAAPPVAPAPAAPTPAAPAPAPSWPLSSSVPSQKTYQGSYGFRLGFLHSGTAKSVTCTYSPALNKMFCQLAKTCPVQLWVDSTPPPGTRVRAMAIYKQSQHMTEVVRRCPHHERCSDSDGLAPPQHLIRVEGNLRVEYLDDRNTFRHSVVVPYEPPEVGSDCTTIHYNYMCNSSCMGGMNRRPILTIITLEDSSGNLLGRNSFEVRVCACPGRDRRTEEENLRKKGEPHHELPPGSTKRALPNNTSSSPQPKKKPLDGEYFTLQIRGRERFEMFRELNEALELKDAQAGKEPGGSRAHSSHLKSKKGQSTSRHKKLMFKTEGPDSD

As for `O=C(O)c1ccccc1`, the outcome in the experiment with TIMP1, TIMP1 (gene 7076) is “inactive”; in [1], “inactive”; in experiment [2], “inactive”; in experiment [3], “inactive”; in experiment [4] it was “inactive”; in experiment [5], “inactive”. Also, the result in experiment [6], in experiment [7], in [8], in experiment [9], in experiment [10] and in experiment [11] was inactive. For the same compound, the result in experiment [12], in experiment [13], in [14], in experiment [15], in [16] and in experiment [17] was inactive. The compound was classed as inactive in experiment [18] and in [19].
Consider `C[C@]12C[C@H](O)[C@H]3[C@@H](CCC4=CC(=O)CC[C@@]43C)[C@@H]1CC[C@@H]2C(=O)CO`, for which the outcome with TIMP1, TIMP1 (gene 7076) was “inactive”; in [1] it was “inactive”; in experiment [3], “inactive”; in [5] it was “inactive”; in experiment [6], “inactive”; in experiment [7], “inactive”. In addition, the result in experiment [8], in experiment [9], in experiment [10], in [11], in experiment [12] and in experiment [13] was inactive. The result in experiment [14], in experiment [16], in [17], in [18] and in experiment [19] was inactive. Besides, the AC50 in experiment [2] and in experiment [4] was 50 µM (active) in each case.
`Cc1nn(C)c(Oc2ccccc2)c1C=NOCc1ccc(C(=O)OC(C)(C)C)cc1`: the half-maximal activity concentration (AC50) (in general, the concentration giving half of the maximal activity seen) with TIMP1, TIMP1 (gene 7076) was 6.47 µM (active); in experiment [2], 3.57 µM (active); in [3] it was 6.96 µM (active); in experiment [4], 2.29 µM (active); in experiment [5], 1.61 µM (active); in experiment [7] it was 8.6 µM (active). Besides, the values for the AC50 in [10] and in [17] were 0.0043 µM (active) and 3.26 µM (active), respectively. Moreover, the call in experiment [1], in experiment [6], in [9], in experiment [11], in [12] and in [13] was inactive. Also, the outcome in experiment [14], in experiment [15], in [16], in [18] and in experiment [19] was inactive.
